Consider 26 compounds from PubChem BioAssay (EPA / NIEHS).

SMILES strings stand for the structures. Where “and” joins values, the source holds several entries; their conditions need not be identical. Identical values can stand only once. Some structures have more than one record in an assay (separate samples or runs), and their calls can disagree. Calls of active or inactive are those of the source. The calls were made as follows: active = hit-call score of the fitted dose curve at least 0.9, where 1 is the maximum; inactive = score below 0.9.

Read-out in the test: HGF (gene 3082)
Description: LTEA_HepaRG_HGF: Life Technologies and Expression Analysis (LTEA) Assay for Hepatocyte Growth Facto (HGF) using HepaRG (AID 2283505). The settings on record: mRNA level, 48 h; actives raise or lower the signal. A digest of the protocol: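 Gain or loss of HGF mRNA in human HepaRG liver cells after 48 h chemical exposure; eight concentrations up to 100 uM with 0.5% DMSO vehicle, quantified by TaqMan qRT-PCR.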
Usually AC50 stands for the concentration at which the activity in the assay is half-maximal. As for `Cc1nn(C)c(Oc2ccccc2)c1C=NOCc1ccc(C(=O)OC(C)(C)C)cc1`, the AC50 was 86.6 µM (active).

On to `CCCCOCCOCCOCc1cc2c(cc1CCC)OCO2`, for which the call was inactive.

For the compound `S=C(S)NCCNC(=S)S.[Mn+2].[S-]C([S-])=NCCN=C([S-])[S-].[Zn+2]`, the AC50 is 3.68 µM (active) and 9.89 µM (active); the compound was called inactive.

Consider `CCOC(=O)C(C)Oc1ccc(Oc2nc3ccc(Cl)cc3o2)cc1` (configuration not stated), for which the result was inactive.

In the case of `CCOC(=O)COc1cc(-n2ncc(C(F)(F)F)c(C)c2=O)c(F)cc1Cl`, the outcome was inactive.

Regarding `CSC(=O)c1cccc2nnsc12`, the compound was called inactive.

Regarding `O=C(O)c1ccccc1`, the result was inactive.

As to `CCCCOC(=O)[C@@H](C)Oc1ccc(Oc2ccc(C(F)(F)F)cn2)cc1`, the result was inactive.

With `CCCOC(=O)c1ccc(C(=O)OCCC)nc1`, the outcome was inactive.

With `CC(=O)S[C@@H]1CC2=CC(=O)CC[C@]2(C)[C@H]2CC[C@@]3(C)[C@@H](CC[C@@]34CCC(=O)O4)[C@H]12`, the outcome was inactive.

Turning to `CC(C)CCCCCCc1ccc(O)cc1`, the compound was classed as inactive.

For the compound `CCC(C)OC(=O)N1CCCCC1CCO` (configuration not stated), the outcome was inactive.

For the compound `OB(O)O`, the outcome was inactive.

On to `C[C@]12C[C@H](O)[C@H]3[C@@H](CCC4=CC(=O)CC[C@@]43C)[C@@H]1CC[C@@H]2C(=O)CO`, for which the compound was classed as inactive.

For the compound `CC(C)(C)[C@@H](O)[C@@H](Cc1ccc(Cl)cc1)n1cncn1`, the call was inactive.

For `CCCCCOC(=O)COc1cc(N2C(=O)C3=C(CCCC3)C2=O)c(F)cc1Cl`, the compound was classed as inactive.

In the case of `CC(C)(c1ccc(O)cc1)c1ccc(O)cc1`, the compound was called inactive.

Take `C=CCOC(Cn1ccnc1)c1ccc(Cl)cc1Cl` (configuration not stated): the compound was called inactive.

As to `c1ccc(Nc2ccccc2)cc1`, the outcome was inactive.

For `O=C(Nc1ccc([N+](=O)[O-])cc1Cl)c1cc(Cl)ccc1O`, the AC50 is 2.98 µM (active).

As to `CCN(Cc1c(F)cccc1Cl)c1c([N+](=O)[O-])cc(C(F)(F)F)cc1[N+](=O)[O-]`, the result was inactive.

For `C[C@]12CC[C@@H]3c4ccc(O)cc4C[C@@H](CCCCCCCCCS(=O)CCCC(F)(F)C(F)(F)F)[C@H]3[C@@H]1CC[C@@H]2O` (some centres not stated), the AC50 is 0.0444 µM (active).

As to `C#CCOC(=O)[C@@H](C)Oc1ccc(Oc2ncc(Cl)cc2F)cc1`, the compound was called inactive.

Regarding `S=C([S-])NCCNC(=S)[S-].[Mn+2]`, the half-maximal activity concentration (AC50) is 7.5 µM (active).

For `CN(C)C(=O)Nc1ccc(Cl)c(Cl)c1`, the compound was classed as inactive.

`CCN(CC)C(=O)c1cccc(C)c1`: the outcome was inactive.
